Rows were chosen to be rich in hits. Some 12% of all compounds tested hit in one or more screens of this group.
Sfp inh: blocks B. subtilis Sfp PPTase activity | Potency, µM, most hits filed as inhibitors | Q9F4F7 | 310,000 compounds, 3.5% hits | Biochemical Sfp PPTase activity, qHTS;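 also: the enzyme is Sfp with the accession as filed and its product quenches rhodamine fluorescence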
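Compounds were incubated with enzyme (final 15 nM) for 15 min at room temperature before substrate addition started the reaction. Fluorescence at 525 nm excitation, 598 nm emission was recorded immediately and after 30 minutes.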
G9a block: blocks human histone lysine methyltransferase G9a. G9a H3K9 monomethylation, AlphaScreen, 2 h. Potency, µM (top dose mostly 102 µM), most hits filed as inhibitors. 350,000 compounds, 8.8% hits. AID 504332; also: nearly all actives have a fitted effect of over 75% in size
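AlphaScreen read-out: biotin-H3K9 peptide (500 nM) methylation by 20 nM enzyme with 20 uM SAM, 2 h at room temperature after 15 min compound preincubation; anti-monomethyl H3K9 antibody plus donor/acceptor beads, 10 min dark.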
JMJD2A Tudor inh: JMJD2A Tudor domain (human) inhibition | O75164 | AlphaScreen JMJD2A-Tudor / H3K4me3 peptide binding | Potency, µM (titrated, usually from 114 µM), usual class: inhibitors | 390,000 compounds, 4.4% hits | AID 504339; also: nearly all actives have a fitted effect of over 50% in size
HP1b binding inh: blocks HP1-beta chromodomain binding to methylated histone tails | Potency, µM (titrated, usually from 114 µM), most hits filed as inhibitors | AlphaScreen HP1-beta / biotin-H3K9me3 peptide binding | 390,000 compounds, 0.56% hits | P83916; also: nearly all actives have a fitted effect of over 70% in size
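Compound inhibition of the preformed complex between 50 nM HP1-beta and 50 nM biotinylated H3K9me3 peptide was read by AlphaScreen. Buffer was PBS pH 7.4 with 0.01% Tween-20. Incubations ran 30 min at room temperature, with 10 ug/mL donor/acceptor beads.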
BAZ2B inh: BAZ2B (human) inhibition | 360,000 compounds, 4.4% hits | AID 504333 | Q9UIF8 | AlphaScreen BAZ2B-H3K14Ac peptide displacement | Potency, µM (series often up to 114 µM), actives largely listed as inhibitors; also: nearly all actives have a fitted effect of over 60% in size
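AlphaScreen displacement of biotin-H3(5-23)K14Ac peptide (50 nM final) from BAZ2B (50 nM final) in PBS pH 7.4, 0.01% Tween-20; complex preformed 30 min RT, then compounds (top 110 uM) 30 min RT, beads 20 min dark.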
PLK1 PBD block: blocks phosphopeptide binding to human PLK1 polo-box domain; P53350; Plk1 PBD binding of FITC phosphopeptide, fluorescence polarization; Potency, µM, usual class: inhibitors; 360,000 compounds, 2.8% hits; also: series mostly up to about 57 µM; nearly all actives have a fitted effect of over 65% in size
Hits are given with their value; i = inactive; ? = inconclusive; nt = no result shown; [ ] = another dose, or the depositor's remark. Calls follow the shape of the dose curve; as a rule, active = well fitted curve in the direction sought with a large enough effect; inconclusive = small, poorly fitted or top-dose-only effect, or another doubt; inactive = no such curve, though single readings can be large; an effect the other way counts as inactive or inconclusive.

SMILES	Sfp inh	G9a block	JMJD2A Tudor inh	HP1b binding inh	BAZ2B inh	PLK1 PBD block
CC(=O)c1ccc(Nc2cc(C)nc3nc(C)nn23)cc1	i	79µM	i	i	i	i
Cc1c(P(=S)(c2ccccc2)c2ccccc2)[n+]2ccccc2n1CCc1ccccc1	nt	nt	i	nt	nt	nt
CC(C)c1ccc(NC(=O)COC(=O)C2CC3C=CC2C3)cc1 (stereo not given)	nt	nt	i	i	nt	i
COc1ccc(-n2c(C)cc(-c3cn4cccc(C)c4n3)c2C)cc1	i	?	?	i	39.8µM	i
COCCNC(=S)N/N=C/c1c2ccccc2cc2ccccc12	i	79µM	i	i	i	?
CCN(CC)S(=O)(=O)c1ccc(N2CCOCC2)c(NC(=O)CN2C(=O)NC(C)(c3ccccc3)C2=O)c1 (stereo not given)	nt	15.8µM	i	i	i	i
O=C(COC(=O)c1ccc2ccccc2c1O)NCC(F)(F)F	i	i	?	i	79.4µM	26.7µM
Cc1cc(C)c(CN2CCC(N3CCC(C(=O)NCC4CCCO4)CC3)CC2)cc1C (stereo not given)	i	i	?	i	i	30µM
Cc1ccc(NC(=O)c2sc3nc(N4CCOCC4)c4c(c3c2N)CC(C)(C)OC4)cc1	32µM	i	i	i	i	i
O=C(c1cc2cc(F)ccc2[nH]1)N1CCCC(Nc2ccc(F)cc2)C1 (stereo not given)	i	nt	?	i	i	i
Cc1ccc(Nc2n[nH]c(=S)s2)c(C)c1	nt	nt	nt	nt	nt	24µM
Cc1cccc(NC(=O)CSCC(=O)OCc2ccccn2)c1	nt	i	?	i	i	i
CCn1c(/C=C/c2c[nH]c3ccccc23)nc2ccccc2c1=O	i	i	56.2µM	i	i	21.2µM
Cc1ccc(C2(c3ccccc3)NC(=O)N(CC(=O)N3CC(=O)Nc4ccccc43)C2=O)cc1C (stereo not given)	nt	i[12.7 µM]	?	i	i	i
COc1ccc([C@@H]2C(C#N)=C(N)S[C@@H](c3ccccc3)[C@@H]2[N+](=O)[O-])cc1	i	i	i	i	i	i
C=CCNC(=S)Nc1ccc(Cl)cc1	i	i	i[11.4 µM]	i	i	13µM
CN(C)c1ccc(/C=C2/C=C(c3ccc4c(c3)CCCC4)OC2=O)cc1	i	i	2.5µM	?	?	i
c1ccc2c(c1)nnn2Cn1nnc2ccccc21	nt	nt	nt	nt	nt	i
CCOc1ccc(C(=O)NCc2cccnc2)cc1	i	i	i	i	i	i
O=C1C2CCCN2C(c2cccc(Br)c2)N1c1ccc(F)cc1 (stereo not given)	i	70.8µM	i	i	i	i
COc1cccc(-c2cc(C(F)(F)F)nc(NCCc3ccccc3)n2)c1	nt	i	i	i	i	nt
Cc1ccc(C)c(OC2=NS(=O)(=O)c3ccccc32)c1	i	nt	i	i	i	11.9µM
CC1=CC(=O)c2ccccc2C1=O	?	8.9µM	i	i	?	i
NC(=O)c1ccccc1-c1nc(-n2ccnc2)c2ccccc2n1	i	i[0.501 µM]	nt	nt	nt	nt
CCN1C(=O)[C@H]2[C@@H](c3ccc(Cl)cc3)N3C(=O)CN(CCOC)C(=O)[C@@]3(Cc3ccccc3)[C@H]2C1=O	i	i	i	i	i	i
SMILES	Sfp inh	G9a block	JMJD2A Tudor inh	HP1b binding inh	BAZ2B inh	PLK1 PBD block
Cc1cccc(N2CCN(c3ncnc4c3nc3n4CCCCC3)CC2C)c1 (stereo not given)	nt	?	?	i	?	nt
COc1ccc(C(=O)n2nc(-c3ccco3)nc2NCc2cccs2)cc1	nt	10µM	i	i	i	nt
CCOC(=O)c1ccc(S(=O)(=O)N2CCN(c3nc(-c4ccccc4)nc4ccccc34)CC2)cc1	nt	nt	i	i	nt	nt
Cc1cc(C)n(-c2nc3ccccc3nc2Nc2ccc(Cl)c(C(=O)OC(C)C)c2)n1	nt	i	i	i	i	nt
CCn1c(C)nc2cc(C(=O)NNC(=S)Nc3ccc(OC)cc3)ccc21	i	40µM	i	i	i	i
O=C(O)CC/C(=C\c1ccc(N2CCOCC2)c([N+](=O)[O-])c1)c1nc2ccccc2s1	i	?	?	i	35µM	i
N#Cc1ccccc1Sc1ccccc1C(=O)Nc1ccc2ccccc2c1	i	i	i	i	i	i
CCc1cc2c(nc1CC)CCN(CC/C(C)=N/OC[C@H]1O[C@H](c3ccccc3)C=C[C@@H]1Oc1ccc(OC)cc1)C2	i	44.7µM	nt	nt	?	nt
CCOc1ccc(-n2nc3cc(C)c(N)cc3n2)cc1	i	nt	i	i	?	i
O=C(CN1CCN(S(=O)(=O)c2ccccc2)CC1)Nc1ccc2c(c1)OCO2	i	i[12.7 µM]	i	i	i	i
CCCCS(=O)(=O)/C=C\C=C/S(=O)(=O)CCCC	11µM	?	?	i	i	15µM
CN(C)C(CNC(=O)c1cccc(S(=O)(=O)Nc2ccc(SC(F)F)cc2)c1)c1ccccc1 (stereo not given)	nt	nt	i	i	nt	?
O=S1(=O)CCC(NCC2CCCO2)C1 (stereo not given)	i	50.1µM	i	i	i	i
CCOCCn1ccc2c(OCC(=O)NCc3ccc(F)cc3)cccc2c1=O	nt	i	i	i	i	nt
CNC(=O)c1c(NC(=O)/C=C/c2ccccc2)sc2c1CCC2	nt	i	i	i	i	nt
O=C(OCc1nnc(-c2ccccc2)o1)c1cc(S(=O)(=O)N2CCOCC2)c(Cl)cc1Cl	i	i[12.7 µM]	?	i	i	3µM
O=C(CNCc1ccc(Cl)cc1)N1CCc2ccccc2C1	i	i	22µM	i	?	i
CC(C)CC(CSc1ccc(Br)cc1)N1CCN(CC(C)C)CCC1=O (stereo not given)	i	nt	i	i	nt	nt
CC[C@@]1(c2ccccc2OC)C(=O)N(C(=O)OC)N1C(=O)OC	i	nt	i	i	i	?
COc1ccc(NC(=S)NCCc2ccc(Cl)cc2)c(OC)c1	i	i	i	i	?	i
COc1ccc(C2Nc3ccccc3C(=O)N2NS(=O)(=O)c2ccc(C)cc2)c(OC)c1 (stereo not given)	i	i	i	i	i	i
CCc1n(CC(O)COCc2ccccc2)c2ccccc2[n+]1C (stereo not given)	i	44.7µM	?	i	?	i
Cc1c(S(=O)(=O)c2ccccn2)c(N)n(Cc2ccccc2Cl)c1C	i	nt	i	i	?	i
Cc1nn(C(=O)c2ccccc2)c(C)c1S(=O)(=O)N1CCOCC1	nt	?	i	i	i	nt
NCc1oc(-c2ccccc2)cc1C(=O)O	i	50µM	i	i	i	i
CC#C[C@]1(O)CC[C@H]2[C@@H]3CCC4=CC(=O)CCC4=C3[C@H](c3ccc(N(C)C)cc3)C[C@@]21C	i	nt	nt	nt	nt	nt
CC1CCCC(C)N1S(=O)(=O)c1ccc(NC(=O)CNCC2CCCO2)cc1 (stereo not given)	i	8.91µM	17.8µM	i	56.2µM	i
COc1ccc(Cc2nnc(NC(=O)c3ccccc3C)s2)cc1	i	i	i	i	i	i
CC(=O)OCCNc1cc(SC(C)C)c2nonc2c1[N+](=O)[O-]	i	i	i	i	?	i

Source: PubChem BioAssay
